Experimental data from ChEMBL document CHEMBL3988442, “University of Dundee, Small-Polar-MMV Screening Library” (2021).
The campaign covered roughly 48,000 compounds. About 13,000 (27%) showed an effect of 50% or more. The list shows a part of the results.

These compounds were tested on Wolbachia pipientis (assay: Anti-Wolbachia Cell-Based Screen). Conditions: 5 µM.
Type: functional
Parameters: scale not given: in the data most compounds retested in dose-response had high values
With `CC(NC(N)=O)C(=O)N1CCCN(Cc2nccn2C(C)C)CC1` (stereo unspecified) the “Percent Effect” value was -6.463%.
In the case of `N#Cc1cccc(CN2C[C@H](NC(=O)C3CC3)[C@H]3OCCC[C@H]32)c1.O=C(O)C(F)(F)F`, the “Percent Effect” value is reported as 100.2%.
In the case of `CSCCCN1C[C@H]2CC[C@@H]1CN(Cc1[nH]cnc1C)C2`, the “Percent Effect” value is reported as 27.65%.
In the case of `Cn1cc(-c2nc(C3CCN(S(C)(=O)=O)CC3)cc3c2ncn3C)cn1`, the “Percent Effect” value is reported as 6.413%.
With `O=S1(=O)C[C@@H]2[C@H](C1)N(Cc1ccc3ccccc3c1)CCN2CC1CC1` the “Percent Effect” value was -3.143%.
`O=C(CN(Cc1cccs1)C1CCS(=O)(=O)C1)NC1CCCCC1` (stereo unspecified) was tested, and the “Percent Effect” value was 14.98%.
`O=C(O)C(F)(F)F.O=C([C@@H]1COC[C@H]2CN(c3ccncn3)C[C@H]21)N1CCCC1` was tested, and the “Percent Effect” value was -1.455%.
In the case of `CC(C)(C)C(=O)NCCC(=O)NCCc1ccn(-c2ccccc2)n1`, the “Percent Effect” value is reported as 101.3%.
`O=C(CNc1cc2c(cc1Br)OCCO2)NC1CCS(=O)(=O)C1` (stereo unspecified) was tested, and the “Percent Effect” value was -16.13%.
`CC(Cn1cncn1)Nc1ccc(-c2nccn2C)nn1` (stereo unspecified) was tested, and the “Percent Effect” value was -4.731%.
For `C[C@@H]1CN(CCC(=O)N(C)Cc2ccccc2)C[C@@]1(O)C1CCC1`, the “Percent Effect” value was -9.793%.
With `COCCC(=O)N1CCC(Nc2ncc(Cl)cn2)CC1` the “Percent Effect” value was -4.765%.
For `CCc1nc(N2CCN(CCOC)CC2)c2cnn(C)c2n1`, the “Percent Effect” value was 1.381%.
In the case of `Cc1[nH]c(=O)[nH]c(=O)c1CN1CCCC(CCc2ccccc2F)C1` (stereo unspecified), the “Percent Effect” value is reported as 3.318%.
`CCc1nc(C2CCCN2C(=O)CCNS(C)(=O)=O)no1` (stereo unspecified) was tested, and the “Percent Effect” value was 1.725%.
In the case of `O=c1[nH]c(C2CCOC2)nc2ccc(Cl)cc12` (stereo unspecified), the “Percent Effect” value is reported as -0.06581%.
For `Cc1noc(C)c1CCCNC(=O)Nc1ccc2c(c1)CC(=O)N2`, the “Percent Effect” value was -4.957%.
With `CCN(Cc1ccc2c(c1)OCO2)C(=O)NCc1nc(C)cs1` the “Percent Effect” value was -7.212%.
In the case of `CN1C(=O)C(C)(C)COc2cc(NS(=O)(=O)c3ccccc3)ccc21`, the “Percent Effect” value is reported as 19.53%.
With `COCC(C)NC(=O)CCSc1ccc(F)cc1` (stereo unspecified) the “Percent Effect” value was 4.419%.
With `O=S(=O)(Cc1ccccc1CN1CC[C@H](CO)[C@H](O)C1)c1ccccc1` the “Percent Effect” value was -17.78%.
`c1ccc(CNC[C@H]2Cn3ccnc3CO2)cc1` was tested, and the “Percent Effect” value was -10.94%.
With `CN1CCN(C2CCN(CCCOc3ccc(F)cc3)CC2)C1=O` the “Percent Effect” value was 81.83%.
For `CN(C)C(=O)CN1CCOCC2(CCN(c3ncc(F)cn3)CC2)C1.O=C(O)C(F)(F)F`, the “Percent Effect” value was 94.37%.
With `N#Cc1cccc(S(=O)(=O)N2CC(CC(=O)O)c3ccccc32)c1` (stereo unspecified) the “Percent Effect” value was -2.78%.
In the case of `O=C(NCC1CC1)c1cc2c(s1)CCN2c1ncccn1`, the “Percent Effect” value is reported as 107.3%.
`O=C(NCc1ccccc1)N1CCC2(CC(=O)N(c3ccsc3)C2)C1` (stereo unspecified) was tested, and the “Percent Effect” value was -8.501%.
With `CC(=O)Nc1cnc(-n2ccnc2)nc1` the “Percent Effect” value was 0.9267%.
In the case of `Cc1cc(C(=O)N[C@H]2CN(CCO)C[C@@H]2C2CC2)sc1C`, the “Percent Effect” value is reported as -4.663%.
`N#CCCN(Cc1ccco1)C(=O)c1ccc(OCC2CC2)cc1` was tested, and the “Percent Effect” value was 40.98%.
For `CN1CCN([C@@H]2CN(C(=O)c3cc4cccc(F)c4[nH]3)C[C@H]2O)CC1`, the “Percent Effect” value was 104.7%.
With `CC(C)c1nccn1C1CCCN(C(=O)c2cccc3[nH]ncc23)C1` (stereo unspecified) the “Percent Effect” value was -3.235%.
In the case of `O=C(NC1(c2nnn(CC3CCCO3)n2)CCCC1)c1ccccc1` (stereo unspecified), the “Percent Effect” value is reported as -21.33%.
In the case of `O=C(CCc1nc2cccnc2[nH]1)NCc1ccc2c(c1)OCO2`, the “Percent Effect” value is reported as 27.54%.
For `COC(=O)NCC(=O)NC(c1ccc(Cl)cc1)C(F)(F)F` (stereo unspecified), the “Percent Effect” value was -6.665%.
`CN(C)Cc1nn(C)c2c1CCN(C(=O)c1cccnc1)C2` was tested, and the “Percent Effect” value was 84.36%.
`O=C(NCCCNc1ccc(C(F)(F)F)cn1)c1ccc(F)cc1Br` was tested, and the “Percent Effect” value was 166.7%.
In the case of `CN(c1cccnn1)[C@@H]1CC[C@@H]2CN(Cc3cccc(C(=O)O)c3)C[C@@H]21`, the “Percent Effect” value is reported as 111.9%.
With `Cc1noc(C)c1CSCc1nc(N)c2ccccc2n1` the “Percent Effect” value was -9.423%.
For `Cc1nonc1C(=O)N1CCc2c(ncn2CCc2ccccc2)C1`, the “Percent Effect” value was 7.043%.
For `Cc1nc(S(=O)(=O)CCn2cccn2)n(C2CCCCC2)c1C`, the “Percent Effect” value was -17.58%.
`CCN(C)C(=O)c1cnc(-c2noc3cc(N4CCCCC4)ccc23)s1` was tested, and the “Percent Effect” value was -13.96%.
For `COc1ccc2cc(C(=O)N3CCCCC3Cn3cccn3)[nH]c2c1` (stereo unspecified), the “Percent Effect” value was -2.712%.
For `CCN(Cc1cccc(-c2ccncc2)c1)S(N)(=O)=O`, the “Percent Effect” value was -1.235%.
`Cn1cccc1C(=O)N[C@@H]1CN(Cc2ccsc2)[C@@H]2COC[C@@H]21.O=C(O)C(F)(F)F` was tested, and the “Percent Effect” value was -6.344%.
With `Cc1nc(COCc2cnc3n2CCN(C2CCC2)C3C)cs1.O=C(O)C(F)(F)F` (stereo unspecified) the “Percent Effect” value was 1.124%.
With `O=C(c1ccoc1)N1CCC2(CCCN(c3ncc(F)cn3)C2)C1` (stereo unspecified) the “Percent Effect” value was 105.6%.
In the case of `Cc1ccc(N2CCC(C(=O)O)(n3ccc(C(C)C)n3)CC2)nn1`, the “Percent Effect” value is reported as -12.67%.
In the case of `CCCn1nc2c(cc1=O)CN(CCS(C)(=O)=O)CC2`, the “Percent Effect” value is reported as 0.2637%.
In the case of `Cc1ccn(C)c(=O)c1NC(=O)N(C)Cc1cccc(OC(C)C)c1`, the “Percent Effect” value is reported as 2.513%.
For `Cn1c(CN2CCC(O)CC2)nnc1C1CCCN(C(=O)C2CNC2)C1` (stereo unspecified), the “Percent Effect” value was 15.55%.
With `Cc1ccccc1N1CC(C)N(C(=O)CCn2cccn2)CC1=O` (stereo unspecified) the “Percent Effect” value was 17.53%.
In the case of `Clc1ccc(N2CCC(C3CCN(Cc4cccnc4)CC3)C2)nc1` (stereo unspecified), the “Percent Effect” value is reported as 4.175%.
With `Cc1cnc(NCCCN2CCCCC2CO)nc1` (stereo unspecified) the “Percent Effect” value was 67.94%.
In the case of `O=C(O)C(F)(F)F.O=C(c1cscn1)N1CC[C@@H]2[C@@H]1CCN2CC1CCOC1` (stereo partly specified), the “Percent Effect” value is reported as 116.3%.
With `COc1cc2cc(C(=O)O)n(C)c2cc1OC` the “Percent Effect” value was -4.689%.
For `Cc1ccc(S(=O)(=O)Nc2ccc(-n3nnn(C)c3=O)cc2)cc1`, the “Percent Effect” value was 8.508%.
With `CC(C)CCN1CC2(CCN(C3CCCOC3)CC2)OC1=O` (stereo unspecified) the “Percent Effect” value was 10.38%.
In the case of `Cc1cc(CN2CCN(C(=O)C3(C#N)CCCCC3)CC2)on1`, the “Percent Effect” value is reported as -1.898%.
For `COc1ccc(CCC(=O)NCc2cc(C)on2)cc1`, the “Percent Effect” value was 0.6679%.
In the case of `CNCc1cc(F)ccc1Oc1ccc(F)cc1`, the “Percent Effect” value is reported as 114.4%.
With `CCOc1ncnc2c1CCN(S(=O)(=O)CC)CC2` the “Percent Effect” value was -16.86%.
In the case of `Cc1cnc(CNc2ccc(C(=O)NCc3ccco3)cc2C)o1`, the “Percent Effect” value is reported as -1.967%.
In the case of `CC(C)n1cc(CN2CCCN(C(=O)C(C)n3cccn3)CC2)cn1` (stereo unspecified), the “Percent Effect” value is reported as 97.33%.
`CC1(C)CN(CC(F)(F)F)CCN1CC(=O)N1CCCCC1` was tested, and the “Percent Effect” value was -2.434%.
In the case of `Cc1ccc(C(=O)N2CCN(Cc3nc(C(C)C)no3)CC2)c(=O)[nH]1`, the “Percent Effect” value is reported as -11.93%.
`O=C(c1ccc(O)c(Cl)c1)N1CCC(c2n[nH]c(C3CC3)n2)CC1` was tested, and the “Percent Effect” value was 7.915%.
For `OC(COCc1ccco1)CSc1nnc2ccccn12` (stereo unspecified), the “Percent Effect” value was -3.086%.
For `O=C(c1nc2c(s1)CCCN2C(=O)C1CC1)N1CCCC1`, the “Percent Effect” value was 12.54%.
In the case of `CSC1=Nc2c(cnn2-c2cccc(Cl)c2)C2=NCCCN12`, the “Percent Effect” value is reported as 101.8%.
With `CN(Cc1noc(-c2ccccc2)n1)C(=O)CSc1nnc(N)s1` the “Percent Effect” value was 121.6%.
